Reference: PMC12864922, “TDP-43 directly inhibits mRNA accumulation in neurites through modulation of mRNA stability”
The full ranking holds about 9,900 sequences; the median of “r (bound/input frequency ratio)” is about 0.7, and the highest 2% start at about 6.5. This is one part of a sample in which the highest values are shown more often than they occur.

B1: ENSMUSG00000029636.423|Wasf3 (ssRNA)
RNA: GGGAGUUCUACAGUCCGACGAUCGCUUCGAUAUCCGCAUGCUAGAUGGGUGGGUUAGGUGGGUAAGUAGCUAGGUGGAUGGGUGGGUGGAUACAUGGAUGAGUGGAUGGGUGGAUUGGUGGGUGAGUGGAUAGGUGAAUGGAUGAUAGGUGGUGGAUGGUUGAGUGGGUGGAUUCAUGAUGGAUGGAUGGAUGGAUGGAUGGAUGGAUGGAUGGAUGAGUGGAUGGAUAAUAGGUUGAUGGGUGGAUAGGUAGAUGAGUGAAUAGAUAGAUAUAGAUCAGUGGGAGGAUUGGAAAGUAGGUGACUCUUGCGGUCGCACUAGUGUGGAAUUCUCGGGUGUCAAGG
B2: ENSMUSG00000029636.434|Wasf3 (ssRNA)
RNA: GGGAGUUCUACAGUCCGACGAUCGCUUCGAUAUCCGCAUGCUAGUGGAUUGGUGGGUGAGUGGAUAGGUGAAUGGAUGAUAGGUGGUGGAUGGUUGAGUGGGUGGAUUCAUGAUGGAUGGAUGGAUGGAUGGAUGGAUGGAUGGAUGGAUGAGUGGAUGGAUAAUAGGUUGAUGGGUGGAUAGGUAGAUGAGUGAAUAGAUAGAUAUAGAUCAGUGGGAGGAUUGGAAAGUAGGUGAAUGAAUGGAUGGCAGAUAGAUGGAUCAAUUACAGAUGGAUGGAUGCAUGGAAUAGAUAGGUGGAUGCUCUUGCGGUCGCACUAGUGUGGAAUUCUCGGGUGUCAAGG
B3: ENSMUSG00000029636.436|Wasf3 (ssRNA)
RNA: GGGAGUUCUACAGUCCGACGAUCGCUUCGAUAUCCGCAUGCUAGUGAGUGGAUAGGUGAAUGGAUGAUAGGUGGUGGAUGGUUGAGUGGGUGGAUUCAUGAUGGAUGGAUGGAUGGAUGGAUGGAUGGAUGGAUGGAUGAGUGGAUGGAUAAUAGGUUGAUGGGUGGAUAGGUAGAUGAGUGAAUAGAUAGAUAUAGAUCAGUGGGAGGAUUGGAAAGUAGGUGAAUGAAUGGAUGGCAGAUAGAUGGAUCAAUUACAGAUGGAUGGAUGCAUGGAAUAGAUAGGUGGAUGGGUGGUGGCUAGCUCUUGCGGUCGCACUAGUGUGGAAUUCUCGGGUGUCAAGG
B4: ENSMUSG00000029636.426|Wasf3 (ssRNA)
RNA: GGGAGUUCUACAGUCCGACGAUCGCUUCGAUAUCCGCAUGCUAGUAAGUAGCUAGGUGGAUGGGUGGGUGGAUACAUGGAUGAGUGGAUGGGUGGAUUGGUGGGUGAGUGGAUAGGUGAAUGGAUGAUAGGUGGUGGAUGGUUGAGUGGGUGGAUUCAUGAUGGAUGGAUGGAUGGAUGGAUGGAUGGAUGGAUGGAUGAGUGGAUGGAUAAUAGGUUGAUGGGUGGAUAGGUAGAUGAGUGAAUAGAUAGAUAUAGAUCAGUGGGAGGAUUGGAAAGUAGGUGAAUGAAUGGAUGGCAGAUACUCUUGCGGUCGCACUAGUGUGGAAUUCUCGGGUGUCAAGG
B5: ENSMUSG00000029636.431|Wasf3 (ssRNA)
RNA: GGGAGUUCUACAGUCCGACGAUCGCUUCGAUAUCCGCAUGCUAACAUGGAUGAGUGGAUGGGUGGAUUGGUGGGUGAGUGGAUAGGUGAAUGGAUGAUAGGUGGUGGAUGGUUGAGUGGGUGGAUUCAUGAUGGAUGGAUGGAUGGAUGGAUGGAUGGAUGGAUGGAUGAGUGGAUGGAUAAUAGGUUGAUGGGUGGAUAGGUAGAUGAGUGAAUAGAUAGAUAUAGAUCAGUGGGAGGAUUGGAAAGUAGGUGAAUGAAUGGAUGGCAGAUAGAUGGAUCAAUUACAGAUGGAUGGAUGCAUCUCUUGCGGUCGCACUAGUGUGGAAUUCUCGGGUGUCAAGG
B6: ENSMUSG00000029636.425|Wasf3 (ssRNA)
RNA: GGGAGUUCUACAGUCCGACGAUCGCUUCGAUAUCCGCAUGCUAAGGUGGGUAAGUAGCUAGGUGGAUGGGUGGGUGGAUACAUGGAUGAGUGGAUGGGUGGAUUGGUGGGUGAGUGGAUAGGUGAAUGGAUGAUAGGUGGUGGAUGGUUGAGUGGGUGGAUUCAUGAUGGAUGGAUGGAUGGAUGGAUGGAUGGAUGGAUGGAUGAGUGGAUGGAUAAUAGGUUGAUGGGUGGAUAGGUAGAUGAGUGAAUAGAUAGAUAUAGAUCAGUGGGAGGAUUGGAAAGUAGGUGAAUGAAUGGAUGGCUCUUGCGGUCGCACUAGUGUGGAAUUCUCGGGUGUCAAGG
B7: ENSMUSG00000029636.424|Wasf3 (ssRNA)
RNA: GGGAGUUCUACAGUCCGACGAUCGCUUCGAUAUCCGCAUGCUAUGGGUUAGGUGGGUAAGUAGCUAGGUGGAUGGGUGGGUGGAUACAUGGAUGAGUGGAUGGGUGGAUUGGUGGGUGAGUGGAUAGGUGAAUGGAUGAUAGGUGGUGGAUGGUUGAGUGGGUGGAUUCAUGAUGGAUGGAUGGAUGGAUGGAUGGAUGGAUGGAUGGAUGAGUGGAUGGAUAAUAGGUUGAUGGGUGGAUAGGUAGAUGAGUGAAUAGAUAGAUAUAGAUCAGUGGGAGGAUUGGAAAGUAGGUGAAUGAAUCUCUUGCGGUCGCACUAGUGUGGAAUUCUCGGGUGUCAAGG
B8: ENSMUSG00000029636.433|Wasf3 (ssRNA)
RNA: GGGAGUUCUACAGUCCGACGAUCGCUUCGAUAUCCGCAUGCUAGGAUGGGUGGAUUGGUGGGUGAGUGGAUAGGUGAAUGGAUGAUAGGUGGUGGAUGGUUGAGUGGGUGGAUUCAUGAUGGAUGGAUGGAUGGAUGGAUGGAUGGAUGGAUGGAUGAGUGGAUGGAUAAUAGGUUGAUGGGUGGAUAGGUAGAUGAGUGAAUAGAUAGAUAUAGAUCAGUGGGAGGAUUGGAAAGUAGGUGAAUGAAUGGAUGGCAGAUAGAUGGAUCAAUUACAGAUGGAUGGAUGCAUGGAAUAGAUAGGCUCUUGCGGUCGCACUAGUGUGGAAUUCUCGGGUGUCAAGG
B9: ENSMUSG00000029636.422|Wasf3 (ssRNA)
RNA: GGGAGUUCUACAGUCCGACGAUCGCUUCGAUAUCCGCAUGCUAUGAGUGGAUGGGUGGGUUAGGUGGGUAAGUAGCUAGGUGGAUGGGUGGGUGGAUACAUGGAUGAGUGGAUGGGUGGAUUGGUGGGUGAGUGGAUAGGUGAAUGGAUGAUAGGUGGUGGAUGGUUGAGUGGGUGGAUUCAUGAUGGAUGGAUGGAUGGAUGGAUGGAUGGAUGGAUGGAUGAGUGGAUGGAUAAUAGGUUGAUGGGUGGAUAGGUAGAUGAGUGAAUAGAUAGAUAUAGAUCAGUGGGAGGAUUGGAAAGUCUCUUGCGGUCGCACUAGUGUGGAAUUCUCGGGUGUCAAGG

What follows are binders tested against TDP-43 (Homo sapiens, UniProt Q13148 1-414) (assay: RNA Bind-n-Seq with designed 260-mer pool; 25 mM Tris-HCl, 150 mM KCl, 3 mM MgCl2, BSA (printed 500 mg/mL), 20 units/mL SUPERase IN; pH not stated; 500 nM RNA pool, 1 h, 4 C; TDP-43 5, 50, 500 nM; high values mean tight binding). Conditions: protein: recombinant; tags: SBP (GST cleaved off with PreScission; pGEX-GST-SBP).
How it was run: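 An in vitro-transcribed pool of 260-nt 3′ UTR oligos (500 nM) was incubated for 1 h at 4 °C with recombinant SBP-tagged TDP-43 at 5, 50 or 500 nM held on streptavidin beads. The buffer contained 25 mM Tris-HCl, 150 mM KCl, 3 mM MgCl2, BSA and SUPERase IN. Biotin-eluted bound RNA was sequenced, and binding, R, is each oligo's normalized read abundance in the bound sample over that in input.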

TDP-43, sequence (Q13148 whole entry): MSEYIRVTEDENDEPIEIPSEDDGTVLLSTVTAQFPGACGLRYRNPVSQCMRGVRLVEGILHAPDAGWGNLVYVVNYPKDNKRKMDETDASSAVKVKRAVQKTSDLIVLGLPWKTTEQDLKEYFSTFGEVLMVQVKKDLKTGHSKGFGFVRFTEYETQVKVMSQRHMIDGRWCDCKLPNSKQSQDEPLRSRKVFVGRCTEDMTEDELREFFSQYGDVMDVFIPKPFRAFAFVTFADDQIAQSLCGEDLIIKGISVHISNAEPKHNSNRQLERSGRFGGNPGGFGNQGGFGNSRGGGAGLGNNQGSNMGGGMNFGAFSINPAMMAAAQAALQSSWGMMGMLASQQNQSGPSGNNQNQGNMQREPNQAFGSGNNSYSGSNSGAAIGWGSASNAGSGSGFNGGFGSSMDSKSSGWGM

Binder	binding signal
B1	4.57 R (bound/input frequency ratio)
B2	7.94 R (bound/input frequency ratio)
B3	6.61 R (bound/input frequency ratio)
B4	3.58 R (bound/input frequency ratio)
B5	6.71 R (bound/input frequency ratio)
B6	3.86 R (bound/input frequency ratio)
B7	1.66 R (bound/input frequency ratio)
B8	4.32 R (bound/input frequency ratio)
B9	11.2 R (bound/input frequency ratio)
